The results in this text go back to ChEMBL document CHEMBL1961873, “Compounds: GSK PKIS; Assays: Nanosyn kinase panel” (2012).

The target in experiment [1] is Leukocyte tyrosine kinase receptor (Homo sapiens) (UniProt P29376). The following applies: at 1 µM.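 Also: each value is the mean inhibition of LTK.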
Experiment [2] deals with Tyrosine-protein kinase Lyn (Homo sapiens) (UniProt P07948). To be noted: at 0.1 µM.
The target is the same in experiment [3]. To be noted: at 1 µM.
The target is the same in experiment [4]. To be noted: at 0.1 µM. The source holds these as a separate data set.
For experiment [5] the target is unchanged. The following applies: at 1 µM. The source holds these as a separate data set.
The target in experiment [6] is T1, Tyrosine-protein kinase Mer (Homo sapiens) (UniProt Q12866).
T1 sequence (whole entry): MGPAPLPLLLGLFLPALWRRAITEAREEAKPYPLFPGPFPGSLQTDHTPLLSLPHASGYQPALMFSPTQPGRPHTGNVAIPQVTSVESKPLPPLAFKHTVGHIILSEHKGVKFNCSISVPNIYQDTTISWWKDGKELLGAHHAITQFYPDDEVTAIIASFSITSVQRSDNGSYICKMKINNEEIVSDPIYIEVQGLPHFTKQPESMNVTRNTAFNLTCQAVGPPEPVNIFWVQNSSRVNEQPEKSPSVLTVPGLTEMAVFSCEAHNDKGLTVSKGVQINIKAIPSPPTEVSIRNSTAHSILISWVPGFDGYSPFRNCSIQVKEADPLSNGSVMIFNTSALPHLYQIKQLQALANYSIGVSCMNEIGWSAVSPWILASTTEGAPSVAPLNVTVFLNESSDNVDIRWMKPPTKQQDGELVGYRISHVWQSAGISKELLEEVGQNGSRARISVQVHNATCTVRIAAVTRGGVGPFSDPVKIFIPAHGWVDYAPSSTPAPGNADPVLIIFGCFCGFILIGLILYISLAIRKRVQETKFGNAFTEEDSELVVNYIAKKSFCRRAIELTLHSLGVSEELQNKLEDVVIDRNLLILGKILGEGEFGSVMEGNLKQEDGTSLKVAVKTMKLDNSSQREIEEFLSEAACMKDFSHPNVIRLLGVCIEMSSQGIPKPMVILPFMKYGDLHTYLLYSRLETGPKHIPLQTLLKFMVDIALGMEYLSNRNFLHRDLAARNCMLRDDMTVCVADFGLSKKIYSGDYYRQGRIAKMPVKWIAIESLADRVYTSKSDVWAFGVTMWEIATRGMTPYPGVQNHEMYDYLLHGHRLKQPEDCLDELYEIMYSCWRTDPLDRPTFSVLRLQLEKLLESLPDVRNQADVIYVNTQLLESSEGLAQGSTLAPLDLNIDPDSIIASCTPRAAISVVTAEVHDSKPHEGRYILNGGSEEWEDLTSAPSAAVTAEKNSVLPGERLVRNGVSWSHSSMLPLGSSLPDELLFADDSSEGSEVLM
The following applies: at 0.1 µM.

Experiment [7] addresses T1, Tyrosine-protein kinase Mer (Homo sapiens). The following applies: at 1 µM.
The target in experiment [8] is Hepatocyte growth factor receptor (Homo sapiens) (UniProt P08581). To be noted: at 0.1 µM.
Hepatocyte growth factor receptor (Homo sapiens), sequence (P08581 whole entry): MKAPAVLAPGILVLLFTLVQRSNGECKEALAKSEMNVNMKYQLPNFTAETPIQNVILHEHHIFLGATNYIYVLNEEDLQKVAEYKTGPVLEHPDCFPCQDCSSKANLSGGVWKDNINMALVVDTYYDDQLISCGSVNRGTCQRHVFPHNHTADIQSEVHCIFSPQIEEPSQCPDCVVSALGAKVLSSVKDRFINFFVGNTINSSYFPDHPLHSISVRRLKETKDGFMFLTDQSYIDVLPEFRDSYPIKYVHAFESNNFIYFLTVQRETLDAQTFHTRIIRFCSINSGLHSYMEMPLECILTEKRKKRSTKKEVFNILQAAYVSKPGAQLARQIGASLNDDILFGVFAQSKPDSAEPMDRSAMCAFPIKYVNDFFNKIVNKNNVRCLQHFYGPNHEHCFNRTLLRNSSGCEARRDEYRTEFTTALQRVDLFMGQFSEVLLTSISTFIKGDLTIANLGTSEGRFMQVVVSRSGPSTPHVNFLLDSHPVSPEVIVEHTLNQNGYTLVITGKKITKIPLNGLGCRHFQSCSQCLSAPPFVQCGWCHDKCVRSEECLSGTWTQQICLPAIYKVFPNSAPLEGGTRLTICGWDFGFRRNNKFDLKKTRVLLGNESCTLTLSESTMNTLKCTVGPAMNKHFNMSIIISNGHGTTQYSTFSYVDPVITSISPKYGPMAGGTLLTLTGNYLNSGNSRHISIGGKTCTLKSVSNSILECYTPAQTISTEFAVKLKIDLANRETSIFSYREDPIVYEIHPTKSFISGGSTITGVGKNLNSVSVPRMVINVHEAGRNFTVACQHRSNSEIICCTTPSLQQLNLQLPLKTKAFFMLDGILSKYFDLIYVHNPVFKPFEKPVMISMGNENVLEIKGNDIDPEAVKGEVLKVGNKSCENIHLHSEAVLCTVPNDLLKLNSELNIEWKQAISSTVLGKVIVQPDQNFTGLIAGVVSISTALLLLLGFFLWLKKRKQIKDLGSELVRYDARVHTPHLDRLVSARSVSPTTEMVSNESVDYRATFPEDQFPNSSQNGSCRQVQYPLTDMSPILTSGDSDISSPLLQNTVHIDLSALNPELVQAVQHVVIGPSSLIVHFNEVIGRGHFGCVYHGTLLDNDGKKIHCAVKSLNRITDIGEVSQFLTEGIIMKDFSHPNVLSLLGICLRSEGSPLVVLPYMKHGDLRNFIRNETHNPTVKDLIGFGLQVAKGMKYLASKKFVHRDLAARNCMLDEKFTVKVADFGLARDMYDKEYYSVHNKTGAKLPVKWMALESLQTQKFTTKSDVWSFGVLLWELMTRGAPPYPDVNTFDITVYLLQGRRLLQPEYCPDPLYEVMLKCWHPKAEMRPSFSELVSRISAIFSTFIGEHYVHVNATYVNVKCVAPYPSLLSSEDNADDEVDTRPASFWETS
Experiment [9] shares this target. The following applies: at 1 µM.
Experiment [10] addresses T2, Muscle, skeletal receptor tyrosine-protein kinase (Homo sapiens) (UniProt O15146).
T2 sequence (whole entry): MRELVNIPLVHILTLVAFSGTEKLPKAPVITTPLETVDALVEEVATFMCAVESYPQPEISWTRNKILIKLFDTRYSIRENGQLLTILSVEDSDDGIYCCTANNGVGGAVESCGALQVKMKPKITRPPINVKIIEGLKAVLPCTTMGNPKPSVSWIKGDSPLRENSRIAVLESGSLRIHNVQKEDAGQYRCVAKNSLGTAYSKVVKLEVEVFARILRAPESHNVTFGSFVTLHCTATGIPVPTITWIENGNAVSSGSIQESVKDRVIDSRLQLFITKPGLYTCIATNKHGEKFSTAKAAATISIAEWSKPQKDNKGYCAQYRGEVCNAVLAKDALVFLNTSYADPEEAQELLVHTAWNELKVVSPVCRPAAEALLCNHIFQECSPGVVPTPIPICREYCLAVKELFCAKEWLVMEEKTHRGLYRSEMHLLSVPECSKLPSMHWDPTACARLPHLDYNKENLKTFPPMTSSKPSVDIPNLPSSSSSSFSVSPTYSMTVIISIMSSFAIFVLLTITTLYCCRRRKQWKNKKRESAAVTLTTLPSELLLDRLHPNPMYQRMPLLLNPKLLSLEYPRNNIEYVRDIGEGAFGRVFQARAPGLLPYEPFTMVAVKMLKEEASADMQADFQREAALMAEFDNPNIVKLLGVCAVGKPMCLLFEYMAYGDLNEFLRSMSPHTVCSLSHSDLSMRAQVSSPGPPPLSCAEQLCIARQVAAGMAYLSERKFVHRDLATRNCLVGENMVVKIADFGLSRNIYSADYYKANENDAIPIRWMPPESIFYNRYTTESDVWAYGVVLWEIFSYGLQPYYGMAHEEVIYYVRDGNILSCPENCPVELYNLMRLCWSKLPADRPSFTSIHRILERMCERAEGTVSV
To be noted: at 0.1 µM.

Experiment [11] concerns the target T2, Muscle, skeletal receptor tyrosine-protein kinase (Homo sapiens). To be noted: at 1 µM.
For experiment [12], the target named is Platelet-derived growth factor receptor alpha (Homo sapiens) (UniProt P16234). To be noted: at 0.1 µM.
Platelet-derived growth factor receptor alpha (Homo sapiens), sequence (P16234 whole entry): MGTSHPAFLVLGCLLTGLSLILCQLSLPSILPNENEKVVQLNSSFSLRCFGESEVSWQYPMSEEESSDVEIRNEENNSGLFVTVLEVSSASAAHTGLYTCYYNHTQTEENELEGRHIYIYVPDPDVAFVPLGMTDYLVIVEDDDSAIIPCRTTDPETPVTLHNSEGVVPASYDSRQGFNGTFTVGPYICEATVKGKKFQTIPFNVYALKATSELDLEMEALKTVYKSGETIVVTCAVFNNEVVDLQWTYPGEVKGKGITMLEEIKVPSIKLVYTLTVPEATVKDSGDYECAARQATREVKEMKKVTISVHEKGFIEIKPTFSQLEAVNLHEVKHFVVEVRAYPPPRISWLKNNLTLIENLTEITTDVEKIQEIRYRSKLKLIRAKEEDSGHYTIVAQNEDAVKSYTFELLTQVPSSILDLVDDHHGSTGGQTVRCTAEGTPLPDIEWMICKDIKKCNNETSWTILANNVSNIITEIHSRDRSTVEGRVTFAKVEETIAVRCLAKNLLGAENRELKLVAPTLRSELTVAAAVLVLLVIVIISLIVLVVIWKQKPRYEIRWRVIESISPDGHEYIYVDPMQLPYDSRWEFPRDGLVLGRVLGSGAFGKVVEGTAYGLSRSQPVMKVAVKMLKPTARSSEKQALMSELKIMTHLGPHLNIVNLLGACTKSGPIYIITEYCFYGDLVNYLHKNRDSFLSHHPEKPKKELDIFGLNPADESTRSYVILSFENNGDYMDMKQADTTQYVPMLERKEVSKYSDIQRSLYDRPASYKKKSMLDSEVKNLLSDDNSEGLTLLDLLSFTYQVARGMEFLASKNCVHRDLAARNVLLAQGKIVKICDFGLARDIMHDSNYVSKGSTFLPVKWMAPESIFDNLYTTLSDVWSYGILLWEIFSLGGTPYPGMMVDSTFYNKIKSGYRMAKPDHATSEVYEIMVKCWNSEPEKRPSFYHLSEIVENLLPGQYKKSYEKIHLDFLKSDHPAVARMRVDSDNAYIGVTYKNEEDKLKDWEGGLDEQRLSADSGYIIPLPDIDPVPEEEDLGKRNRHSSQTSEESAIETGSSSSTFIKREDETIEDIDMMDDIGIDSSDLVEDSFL
For experiment [13] the target is unchanged. The following applies: at 1 µM.
For experiment [14], the system named is Platelet-derived growth factor receptor alpha (Homo sapiens), P16234 [D842V]. To be noted: at 0.1 µM.
Experiment [15] has the same test system. To be noted: at 1 µM.
In experiment [16] the test system is Platelet-derived growth factor receptor alpha (Homo sapiens), P16234 [T674I]. The following applies: at 0.1 µM.
Platelet-derived growth factor receptor alpha (Homo sapiens), P16234 [T674I], sequence (P16234 whole entry T674I): as the sequence (P16234 whole entry) above, with T674I counted along it
Experiment [17] shares this test system. To be noted: at 1 µM.
In experiment [18] the test system is Platelet-derived growth factor receptor alpha (Homo sapiens), P16234 [V561D]. The following applies: at 0.1 µM.
Experiment [19] shares this test system. To be noted: at 1 µM.
For experiment [20], the target named is Platelet-derived growth factor receptor beta (Homo sapiens) (UniProt P09619). To be noted: at 0.1 µM.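 Also: reported value is the mean percent inhibition of the kinase.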

Tyrosine-protein kinase Lyn (Homo sapiens), sequence (P07948 2-512 limits assumed): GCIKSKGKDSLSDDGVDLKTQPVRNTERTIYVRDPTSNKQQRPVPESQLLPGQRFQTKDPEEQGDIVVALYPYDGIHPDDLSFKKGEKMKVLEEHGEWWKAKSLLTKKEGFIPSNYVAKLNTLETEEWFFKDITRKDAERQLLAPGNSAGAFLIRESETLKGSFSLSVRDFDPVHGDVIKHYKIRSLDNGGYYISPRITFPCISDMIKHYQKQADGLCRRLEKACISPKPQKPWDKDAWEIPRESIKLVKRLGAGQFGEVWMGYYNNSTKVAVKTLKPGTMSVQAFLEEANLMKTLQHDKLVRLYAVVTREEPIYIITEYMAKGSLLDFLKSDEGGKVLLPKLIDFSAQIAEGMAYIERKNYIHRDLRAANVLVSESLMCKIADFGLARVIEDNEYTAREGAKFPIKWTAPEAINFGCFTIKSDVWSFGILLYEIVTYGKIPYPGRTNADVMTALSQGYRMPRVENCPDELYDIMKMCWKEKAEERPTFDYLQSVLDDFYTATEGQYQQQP
Leukocyte tyrosine kinase receptor (Homo sapiens), sequence (P29376 whole entry): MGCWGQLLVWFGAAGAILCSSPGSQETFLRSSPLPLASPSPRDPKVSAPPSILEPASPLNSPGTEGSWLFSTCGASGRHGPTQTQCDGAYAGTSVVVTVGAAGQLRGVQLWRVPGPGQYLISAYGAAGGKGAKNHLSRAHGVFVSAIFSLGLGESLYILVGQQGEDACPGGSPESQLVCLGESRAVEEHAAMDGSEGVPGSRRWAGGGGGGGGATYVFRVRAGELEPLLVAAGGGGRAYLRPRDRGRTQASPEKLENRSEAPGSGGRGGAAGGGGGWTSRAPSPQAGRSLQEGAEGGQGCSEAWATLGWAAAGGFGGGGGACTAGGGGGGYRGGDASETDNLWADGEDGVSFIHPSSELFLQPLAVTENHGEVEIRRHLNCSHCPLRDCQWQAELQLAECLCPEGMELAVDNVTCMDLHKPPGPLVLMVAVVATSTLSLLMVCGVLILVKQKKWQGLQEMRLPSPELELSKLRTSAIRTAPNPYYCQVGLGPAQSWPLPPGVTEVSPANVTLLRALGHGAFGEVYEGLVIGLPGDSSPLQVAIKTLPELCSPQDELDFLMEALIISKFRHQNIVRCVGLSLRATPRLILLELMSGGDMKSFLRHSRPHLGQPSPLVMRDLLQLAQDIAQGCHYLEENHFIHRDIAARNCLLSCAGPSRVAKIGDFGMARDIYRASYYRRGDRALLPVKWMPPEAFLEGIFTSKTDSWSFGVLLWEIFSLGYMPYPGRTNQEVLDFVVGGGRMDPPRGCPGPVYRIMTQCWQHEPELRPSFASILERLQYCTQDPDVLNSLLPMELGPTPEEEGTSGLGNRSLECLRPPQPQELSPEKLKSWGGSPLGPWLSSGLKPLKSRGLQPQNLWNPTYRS

Regarding `CN1CCC(C(=O)Nc2n[nH]c3nnc(-c4ccccc4)cc23)CC1`, the inhibition in [1] was determined as 4.51%; in experiment [2], 5.18%; in [3], 4.72%; in experiment [4], 2.24%; in experiment [5] it was 3.51%; in [6], 1.95%. The inhibition in experiment [7] was determined as 7.11%; in experiment [8] it was 1.78%; in experiment [9], 3.43%; in experiment [10] it was 3.93%; in [11] it was 5.06%; in experiment [12], 5.74%. In addition, the inhibition in [13] was determined as 16.5%; in [14] it was 3.37%; in experiment [15] it was 3.2%; in experiment [16], 6.86%; in experiment [17], 7.55%; in [18], 7.2%. Moreover, the results for the inhibition in [19] and in experiment [20] were 6.38% and 2.43%, respectively.

For the compound `O=C1NC(=O)C(N2CCc3ccccc32)=C1c1ccc(Cl)cc1`, the inhibition came out at 1.64% in experiment [1]; 6.82% in experiment [2]; 6.94% in experiment [3]; 5.14% in [4]; 4.26% in experiment [5]; 4.06% in [6]. Besides, the inhibition is 6.47% in [7]; -1.68% in experiment [8]; 7.33% in [9]; 2.09% in experiment [10]; 3.86% in experiment [11]; 13.4% in experiment [12]. For the same compound, the inhibition is 15.4% in experiment [13]; 3.39% in experiment [14]; 6.57% in experiment [15]; 10.4% in experiment [16]; 7.21% in [17]; 3.93% in experiment [18]. For the same compound, in experiment [19], the inhibition was found to be 6.68%.

Turning to `Fc1cccc(COc2ccc(Nc3ncnc4cc(-c5ccc[nH]5)sc34)cc2Cl)c1`, the inhibition is 9.35% in experiment [1]; 2.95% in experiment [2]; 7.02% in experiment [3]; 1.43% in experiment [4]; 4.65% in experiment [5]; 1.29% in experiment [6]. Also, the inhibition in experiment [7] is 5.95%; in experiment [8], -0.09%; in experiment [9], 4.48%; in experiment [10], 1.3%; in experiment [11], 6.25%; in [12] it was 9.2%. For the same compound, the inhibition in [13] came out at 15.6%; in experiment [14], 2.17%; in experiment [15] it was 4.7%; in experiment [16], 4.02%; in [17], 4.37%; in experiment [18], 2.42%. The results for the inhibition in [19] and in experiment [20] were 5.59% and 3.02%, respectively.

As for `Cc1nn(C)c2cc(N(C)c3ccnc(Nc4cccc(S(N)(=O)=O)c4)n3)ccc12`, the inhibition in [1] amounted to 29%; in experiment [2] it was 13.6%; in experiment [3] it was 51.3%; in [4], 9.71%; in [5], 46.8%; in experiment [6] it was 2.42%. In addition, the inhibition in [7] came out at 18.8%; in experiment [8], 7.18%; in experiment [9] it was 37.1%; in experiment [10] it was 2.31%; in experiment [11], 6.58%; in [12] it was 22.9%. In addition, the inhibition in experiment [13] was found to be 61.2%; in experiment [14], 7.33%; in experiment [15] it was 36.1%; in experiment [16], 5.29%; in [17], 15.1%; in experiment [18], 23.2%. In addition, the figures for the inhibition in [19] and in experiment [20] were 70.1% and 18.2%, respectively.

Turning to `[O-][S+]1CCN(Cc2ccc(-c3ccc4ncnc(Nc5ccc(OCc6ccccc6)c(F)c5)c4c3)o2)CC1`, the inhibition in experiment [1] turned out to be 3.33%; in experiment [2] it was 2.19%; in experiment [3], 5.34%; in experiment [4], 1.2%; in experiment [5], 1.42%; in [6], 42.1%. Also, the inhibition in experiment [7] was found to be 81.8%; in experiment [8], 6.51%; in experiment [9], 0.93%; in experiment [10], 1.44%; in experiment [11], 3.05%; in experiment [12], 3.33%. In addition, the inhibition in [13] stood at 4.2%; in [14] it was 2.67%; in experiment [15], 1.42%; in experiment [16] it was 2.19%; in experiment [17], 3.59%; in [18] it was 0.45%. Also, the inhibition in [19] came to 3.92%; in [20], 1.19%.

As to `CS(=O)(=O)CCN(CC#N)Cc1ccc(-c2ccc3ncnc(Nc4ccc(OCc5cccc(F)c5)c(Cl)c4)c3c2)o1`, the inhibition was found to be 1.95% in experiment [1]; 2.44% in [2]; 3.17% in [3]; 1.32% in [4]; 1.72% in [5]; 2.77% in experiment [6]. In addition, the inhibition in experiment [7] worked out at 2.05%; in [8], 7.6%; in [9], 2.64%; in experiment [10], 1.44%; in experiment [11], 1.87%; in [12], 5.88%. Also, the inhibition in experiment [13] stood at 10.3%; in [14] it was 1.15%; in [15], 3.78%; in experiment [16], 1.63%; in experiment [17], 5.75%; in experiment [18], 1.15%. For the same compound, the inhibition was determined as 4.06% in experiment [19] and 4.64% in [20].

For orientation: inhibition means the relative decrease from the control value, in per cent.
